Test [1] is described as follows: qHTS assay to identify small molecule antagonists of the vitamin D receptor (VDR) signaling pathway - cell viability counter screen (AID 743225; active = well fitted curve in the direction sought with a large enough effect in the repeat runs; an effect the other way counts as inactive or inconclusive; note: % is set by controls: 0 for no effect and ±100 for the full control effect; nearly all actives have a fitted effect of over 50% in size). The essentials:
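Viability counter screen run in the same wells as the beta-lactamase reporter assay: HEK 293T VDR-UAS-bla cells, 16 h compound exposure at 37C with 3 nM (final) 1-alpha,25-dihydroxyvitamin D3. CellTiter-Glo luminescence, 30 min, room temperature.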
(In qHTS, concentration-response curves come from the screen itself.)

A short description of test [2]: qHTS assay to identify small molecule agonists of the NFkB signaling pathway - cell viability counter screen (AID 1159515). Note: series mostly up to about 61 µM; % is set by controls: 0 for no effect and ±100 for the full control effect; nearly all actives have a fitted effect of over 55% in size. The essentials:
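Counter screen run alongside the NFkB-bla agonist assay: ME-180 reporter cells exposed to compounds for 5 hr, then lysed with CellTiter-Glo in the same wells. Luminescence, read after 30 min, reflects viable cells.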

Test [3] in a line: qHTS assay to identify small molecule agonists of the endoplasmic reticulum stress response signaling pathway (AID 1159516; active = well fitted activation curve with a large enough effect in the signal ratio in the repeat runs, not every such curve was filed as active; the % refers to the signal ratio; note: % is set by controls: 0 for no effect and ±100 for the full control effect). The essentials:
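For this screen, HeLa cells stably carrying beta-lactamase under the ER stress response element received test compounds, positive controls or DMSO for 5 hr at 37 C; B/G FRET substrate was then added and dual-wavelength emission recorded.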

The nature of test [4]: qHTS assay to identify small molecule agonists of the endoplasmic reticulum stress response signaling pathway - cell viability counter screen (AID 1159517). Note: series mostly up to about 61 µM; % is set by controls: 0 for no effect and ±100 for the full control effect; nearly all actives have a fitted effect of over 50% in size. An outline of the steps: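 ESRE-bla HeLa cells (1,500/well) were plated overnight at 37 C and exposed to compounds for 5 hr. After the 2 hr beta-lactamase substrate read, CellTiter-Glo went into the same wells, and luminescence was read after 30 min at room temperature.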

The nature of test [5]: qHTS assay to identify small molecule antagonists of the retinoid-related orphan receptor gamma (ROR-gamma) signaling pathway - cell viability counter screen (AID 1159520; active = well fitted curve in the direction sought with a large enough effect in the repeat runs; an effect the other way counts as inactive or inconclusive; note: % is set by controls: 0 for no effect and ±100 for the full control effect; nearly all actives have a fitted effect of over 50% in size). The essentials: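 Cytotoxicity was read from cellular ATP (CellTiter-Glo luminescence) after 16 hr at 37 C with 1 uM doxycycline induction. The inducer was added 2 hr after compound transfer to Tet-on ROR gamma CHO cells.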

The target of test [6] is Nuclear receptor ROR-gamma (Homo sapiens) (UniProt P51449). The experiment in a line: qHTS assay to identify small molecule antagonists of the retinoid-related orphan receptor gamma (ROR-gamma) signaling pathway (AID 1159521; active = well fitted curve in the direction sought with a large enough effect in the repeat runs; an effect the other way counts as inactive or inconclusive; note: nearly all actives have a fitted effect of over 50% in size; note: potency is the fitted concentration of half-maximal effect; for activity change, negative = inhibition: top concentration of the series differs between compounds; % is set by controls: 0 for no effect and ±100 for the full control effect). The essentials: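 Luminescence readout (ONE-Glo, 30 min RT) after 16 h doxycycline induction; loss of signal scored as antagonism. CHO cells with TET-inducible RORγ and RORE-LUC reporter; compounds added 2 h before 1 uM final doxycycline.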

Test [7] can be described thus: qHTS assay to identify small molecule agonists of the AP-1 signaling pathway - cell viability counter screen (AID 1159525). Note: nearly all actives have a fitted effect of over 55% in size. An outline of the steps:
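Intracellular ATP by Cell Titer Glo luminescence (30 min, RT) in the same ME-180 AP-1-bla wells after the 5 h compound exposure at 37 °C. Normalised to tetra n-octyl ammonium bromide and DMSO controls.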

Test [8] is described as follows: qHTS assay to identify small molecule agonists of the AP-1 signaling pathway (AID 1159526). Note: % is set by controls: 0 for no effect and ±100 for the full control effect.
A short description of test [9]: qHTS assay to identify small molecule agonists of the vitamin D receptor (VDR) signaling pathway - cell viability counter screen (AID 743224; active = well fitted curve in the direction sought with a large enough effect in the repeat runs; an effect the other way counts as inactive or inconclusive). An outline of the steps:
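Counter screen for cytotoxicity: VDR-bla cells at 2,000 cells/well, 16 h compound exposure, then CellTiter-Glo luminescence after the beta-lactamase measurement.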

Consider 32 compounds from PubChem BioAssay (Tox21).

Records with an inconclusive call do not appear. Unmarked numbers belong to inactive results. Activity calls are given as the source filed them. Unless noted, calls come from the whole dose curve.

Regarding `CCCCCCC/C=C/C=O`, the result in test [1], in [2], in test [3], in test [4] and in [7] was inactive. For the same compound, the Potency entry in test [5], in [6] and in [8] was “inactive” in each case.

On to `c1ccc(-c2ccc(-c3ccccc3)cc2)cc1`, for which the outcome in [9], in test [1], in test [2], in test [3] and in [4] was inactive. For the same compound, the activity, negative = cytotoxicity in [5] is 4.58% [at 19 µM]. Further, the activity change, negative = inhibition in test [6] is 98.3% [at 19 µM]. For the same compound, the viability change, negative = cytotoxic in [7] is 1.74% [at 15.8 µM]. For the same compound, in test [8], the activation is -13.1% [at 15.8 µM].

Regarding `CCc1ccc2c(c1)C(=O)c1ccccc1C2=O`, the compound was classed as inactive in test [9], in test [1], in test [2], in test [4] and in [7]. In addition, the Potency entry in test [5], in test [6] and in test [8] was “inactive” in each case.

Regarding `CC(C)=CCC[C@H](C)CCO`, the result in test [9], in [1], in test [2], in test [3], in test [4] and in test [7] was inactive. For the same compound, the Potency entry in [6] and in test [8] was “inactive” each time.

Take `CC(C)(C(=O)O)c1ccc(C(O)CCCN2CCC(C(O)(c3ccccc3)c3ccccc3)CC2)cc1` (stereo not drawn): the call in test [9], in test [1], in [2], in test [3], in test [4] and in test [7] was inactive. Further, the Potency result in test [5], in [6] and in [8] was “inactive” each time.

Take `O=C1c2ccccc2C(=O)c2c1ccc(O)c2O`: the result in test [9], in test [1], in [2], in test [3], in [4] and in test [7] was inactive. In addition, the Potency result in test [5], in test [6] and in [8] was “inactive” in each case.

As for `C=Cc1ccc(C=C)cc1`, the call in test [9], in test [1], in test [2], in [3], in [4] and in [7] was inactive. Further, the Potency entry in [5], in test [6] and in [8] was “inactive” each time.

For the compound `O=C(Cl)c1ccc(F)c(Cl)c1`, the result in test [9], in test [1], in [2], in test [4] and in [7] was inactive. Further, the Potency result in [5], in test [6] and in test [8] was “inactive” in each case.

With `CCCCCCCCS`, the call in test [9], in [1], in test [2], in [3], in [4] and in test [7] was inactive. In addition, the Potency entry in test [5], in test [6] and in test [8] was “inactive” in each case.

On to `COC(=O)/C=C/C(C)=C\C=C\C(C)=C\C=C\C=C(C)\C=C\C=C(C)\C=C\C(=O)O`, for which the compound was called inactive in test [1], in test [2], in test [4] and in test [7]. Moreover, the Potency entry in test [5], in [6] and in test [8] was “inactive” throughout.

For the compound `Cc1ccc(NC=O)c(C)c1`, the outcome in test [9], in test [1], in [2], in [3], in test [4] and in test [7] was inactive. In addition, the Potency result in test [6] and in test [8] was “inactive” each time.

Consider `O=C1c2ccccc2C(=O)C1c1ccc2ccccc2n1`, for which the result in [9], in test [1], in test [2], in test [3], in test [4] and in test [7] was inactive. In addition, the Potency entry in [5], in test [6] and in [8] was “inactive” in each case.

Turning to `C[C@]12CCC(=O)C=C1[C@@H]1C[C@@H]1[C@H]1[C@@H]3[C@@H]4C[C@@H]4[C@@]4(CCC(=O)O4)[C@@]3(C)CC[C@@H]12`, the result in [9], in test [1], in test [2], in test [3], in test [4] and in test [7] was inactive. The Potency result in test [5] and in test [8] was “inactive” each time. In addition, in test [6], the Potency is 7.5 µM (active).

On to `CC(C)NC(=O)c1ccccc1N`, for which the compound was classed as inactive in test [9], in [1], in test [2], in test [3], in test [4] and in [7]. Also, the Potency entry in [5], in test [6] and in test [8] was “inactive” in each case.

Take `Nc1ccc(C(=O)Oc2ccccc2)c(O)c1`: the call in [9], in [1], in test [2], in test [3], in test [4] and in test [7] was inactive. For the same compound, the Potency entry in test [5], in test [6] and in test [8] was “inactive” throughout.

`CC(C)=CCC/C(C)=C/C=N/O`: the compound was called inactive in test [9], in test [2], in test [4] and in test [7]. In addition, the Potency result in [5], in test [6] and in test [8] was “inactive” in each case.

With `CC/C=C\CCO`, the call in test [9], in test [1], in test [2], in test [3], in [4] and in test [7] was inactive. Besides, the Potency result in [5] and in [8] was “inactive” throughout.

As for `COc1ccc(/C=C/c2cc(OC)cc(=O)o2)cc1`, the call in [9], in test [1], in test [2], in test [3], in test [4] and in test [7] was inactive. In addition, the Potency result in [6] and in [8] was “inactive” throughout.

For `CC(CCl)OC(C)CCl` (stereo not drawn), the result in [9], in test [1], in test [2], in [4] and in [7] was inactive. Moreover, the Potency result in test [5], in test [6] and in [8] was “inactive” throughout.

As to `CC(C)(C)c1cc(C=O)cc(C(C)(C)C)c1O`, the compound was called inactive in test [1], in test [2], in test [4] and in test [7]. Moreover, the Potency result in test [6] and in test [8] was “inactive” in each case.

Turning to `C[C@H]1C[C@H]2[C@@H]3CCC4=CC(=O)C=C[C@]4(C)[C@@]3(F)[C@@H](O)C[C@]2(C)[C@@]1(O)C(=O)COP(=O)(O)O`, the compound was classed as inactive in test [9], in test [1], in test [2], in test [3], in test [4] and in [7]. Further, the Potency entry in test [5], in test [6] and in test [8] was “inactive” in each case.

Turning to `C=CC(C)(O)CC/C=C(/C)CCC=C(C)C` (stereo not drawn), the result in test [9], in test [1], in [2], in test [3], in test [4] and in [7] was inactive. Further, the Potency entry in test [5], in [6] and in test [8] was “inactive” in each case.

For the compound `O=P(c1ccccc1)(c1ccccc1)c1ccccc1`, the outcome in test [9], in [1], in test [2], in [4] and in test [7] was inactive. For the same compound, the Potency result in [6] and in test [8] was “inactive” throughout.

Regarding `CCCc1nc(C)c2c(=O)[nH]c(-c3cc(S(=O)(=O)N4CCN(CC)CC4)ccc3OCC)nn12`, the outcome in test [9], in test [1], in [2], in test [3], in test [4] and in [7] was inactive. For the same compound, the Potency result in test [5], in [6] and in test [8] was “inactive” in each case.

On to `CCC1=C(C)CN(C(=O)NCCc2ccc(S(=O)(=O)NC(=O)NC3CCC(C)CC3)cc2)C1=O` (stereo not drawn), for which the outcome in [9], in test [1], in test [2], in test [4] and in [7] was inactive. Moreover, the Potency entry in [5], in [6] and in test [8] was “inactive” throughout.

With `FC(F)(Cl)C(F)(Cl)Cl`, the compound was called inactive in [9], in test [2], in [3], in test [4] and in test [7]. In addition, the Potency entry in test [5], in test [6] and in test [8] was “inactive” each time.

For `O=C1c2ccccc2C(=O)C1c1ccc2cc(S(=O)(=O)O)cc(S(=O)(=O)O)c2n1`, the compound was classed as inactive in test [9], in [1], in test [2], in test [3], in test [4] and in test [7]. The Potency entry in test [5], in test [6] and in test [8] was “inactive” throughout.

`Nc1ccc(-c2ccc(F)cc2)cc1`: the compound was classed as inactive in test [9], in test [1], in [2], in test [3], in [4] and in test [7]. Besides, the Potency entry in test [5], in test [6] and in test [8] was “inactive” in each case.

As for `CCOC(=O)CC(O)(CC(=O)OCC)C(=O)OCC`, the compound was classed as inactive in [1], in [2], in test [3], in [4] and in [7]. Moreover, the Potency result in test [5], in test [6] and in test [8] was “inactive” throughout.

With `Nc1cccc2c(=O)[nH][nH]c(=O)c12`, the result in [9], in test [2], in test [3], in test [4] and in test [7] was inactive. The Potency result in test [5], in test [6] and in test [8] was “inactive” each time.

In the case of `CC/C=C/CCO`, the outcome in test [9], in test [2], in test [3], in [4] and in [7] was inactive. Further, the Potency result in test [5] and in test [8] was “inactive” in each case.

For the compound `CC1(COc2ccc(CC3SC(=O)NC3=O)cc2)CCCCC1` (stereo not drawn), the result in test [1], in test [2], in test [4] and in test [7] was inactive. For the same compound, the Potency result in test [5], in test [6] and in test [8] was “inactive” in each case.
